# This is part of a sample that, as a whole, favours compounds with a hit. Of some 79,000 tested, about 15% had one in any assay. Unmarked numbers belong to inactive results. The source made the active and inactive calls. Cut-off read from the data, not from the text of the source: active = growth inhibition above about 70%; inactive = the rest.
# Assays:
# [1] = NCI Yeast Anticancer Drug Screen. Data for the rad52 strain (AID 147);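 note: 0% = growth of vehicle-treated control cultures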; settings: S. cerevisiae rad52 mutant growth inhibition, hits give high values
# How it was run: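 Genetically altered yeast (DNA damage repair defect) treated with compound; inhibition calculated relative to vehicle.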
# [2] = NCI Yeast Anticancer Drug Screen. Data for the wt1 strain (AID 149);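 note: 0% = growth of vehicle-treated wt1 cultures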; settings: S. cerevisiae wt1 strain (SPY 50644) growth inhibition, hits give high values
# How it was run: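 Each compound is tested on wt1 yeast and the loss of growth versus vehicle gives the inhibition value.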
# [3] = NCI Yeast Anticancer Drug Screen. Data for the rad50EPP+ strain (AID 151);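 note: 0% = growth of vehicle-treated control cultures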; settings: S. cerevisiae rad50 mutant strain, hits give high values
# How it was run: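 Strain rad50EPP+; compound exposure; % growth inhibition vs vehicle.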
# [4] = NCI Yeast Anticancer Drug Screen. Data for the mgt1 strain (AID 153); settings: S. cerevisiae mgt1 mutant growth inhibition, hits give high values
# How it was run: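 Read-out: yeast growth inhibition vs vehicle control. Strain mgt1, drawn from a panel altered in DNA damage repair or cell cycle control.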
# [5] = NCI Yeast Anticancer Drug Screen. Data for the rad50 strain (AID 155);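 note: 0% = growth of vehicle-only cultures of the same strain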; settings: S. cerevisiae rad50 strain growth inhibition, hits give high values
# How it was run: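 Vehicle-treated cultures provide the reference for the growth inhibition reported for compound-exposed, repair-deficient yeast.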
# [6] = NCI Yeast Anticancer Drug Screen. Data for the mec2-1 strain (AID 157); settings: S. cerevisiae mec2-1 strain, hits give high values
# How it was run: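 Cells of the genetically defined mec2-1 yeast strain are incubated with test compound. Inhibition of growth is calculated against vehicle-treated controls.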
# [7] = NCI Yeast Anticancer Drug Screen. Data for the rad14 strain (AID 159);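 note: 0% = growth of vehicle-treated control cultures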; settings: S. cerevisiae rad14 strain growth inhibition, hits give high values
# How it was run: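 Inhibition of growth is reported for a repair-deficient yeast mutant following compound treatment, calculated relative to cultures that received vehicle.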
# [8] = NCI Yeast Anticancer Drug Screen. Data for the sgs1 mgt1 strain (AID 161);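 note: 0% = growth of cultures given vehicle only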; settings: S. cerevisiae sgs1 mgt1 strain, hits give high values
# How it was run: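 Inhibition of yeast growth, normalised to vehicle-treated controls, is reported for a strain bearing genetic alterations in DNA damage repair.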
# [9] = NCI Yeast Anticancer Drug Screen. Data for the CLN2oe strain (AID 163);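 note: 0% = growth of vehicle-only control cultures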; settings: S. cerevisiae CLN2oe strain, hits give high values
# How it was run: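 Strain altered in cell-cycle control, incubated with compound; growth compared to solvent-treated controls.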
# [10] = NCI Yeast Anticancer Drug Screen. Data for the cln2 rad14 strain (AID 165);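 note: 0% = growth equal to vehicle treated cultures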; settings: S. cerevisiae cln2 rad14 strain, hits give high values
# How it was run: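 The screen exposed genetically defined yeast (cln2 rad14) to test compounds and scored growth inhibition relative to vehicle-treated controls.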
# [11] = NCI Yeast Anticancer Drug Screen. Data for the bub3 strain (AID 167); settings: S. cerevisiae bub3 mutant strain, hits give high values
# How it was run: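 Mutant yeast screening strain plus compound; vehicle-treated cultures serve as the 0% inhibition reference.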
# [12] = NCI Yeast Anticancer Drug Screen. Data for the wt2 strain (AID 169); settings: S. cerevisiae wt2 strain growth inhibition, hits give high values
# How it was run: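 Steps: yeast strain treated with compound; growth recorded; inhibition calculated relative to cultures given vehicle alone.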
# [13] = NCI Yeast Anticancer Drug Screen. Data for the mlh1 strain (AID 171);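 note: 0% = growth of vehicle-treated control cultures of the same strain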; settings: S. cerevisiae mlh1 strain growth inhibition, hits give high values
# How it was run: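 Yeast screen: mutant strain plus compound, growth scored against vehicle control wells.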
# [14] = NCI Yeast Anticancer Drug Screen. Data for the sgs1 strain (AID 173);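 note: 0% = growth of vehicle-only control cultures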; settings: S. cerevisiae sgs1 mutant, hits give high values
# How it was run: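 Inhibition of yeast growth served as the measure. The mutant strain was treated with each compound, and growth was normalised to cultures receiving vehicle alone.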
# [15] = NCI Yeast Anticancer Drug Screen. Data for the mlh1 rad18 strain (AID 175); settings: S. cerevisiae mlh1 rad18 strain growth inhibition, hits give high values
# How it was run: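 Compound-treated yeast growth, normalised to vehicle controls. Strain bears defined DNA repair mutations.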
# [16] = NCI Yeast Anticancer Drug Screen. Data for the rad18 strain (AID 177); settings: S. cerevisiae rad18 mutant growth inhibition, hits give high values
# How it was run: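 Inhibition values reflect reduced yeast growth compared with vehicle-treated controls, using a strain engineered with a DNA damage repair defect.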
# [17] = at 5.0 µM (retest, dose inferred, filed as 0.5)
# [18] = at 50.0 µM (retest, dose inferred, filed as 5.0)
smiles,measurement,setting,value
O=C(O)c1cccc(-c2c3ccc(=O)cc-3oc3cc(O)ccc23)c1,growth inhibition,[1]; at 1.2 µM,-4%
same,growth inhibition,[1]; at 3.7 µM,26%
same,growth inhibition,[1]; at 11.0 µM,23%
same,growth inhibition,[1]; at 33.0 µM,62%
same,growth inhibition,[1]; at 100.0 µM,85% (active)
same,growth inhibition,[2]; at 1.2 µM,-10%
same,growth inhibition,[2]; at 3.7 µM,-5%
same,growth inhibition,[2]; at 11.0 µM,18%
same,growth inhibition,[2]; at 33.0 µM,77% (active)
same,growth inhibition,[2]; at 100.0 µM,96% (active)
same,growth inhibition,[3]; at 1.2 µM,-10%
same,growth inhibition,[3]; at 3.7 µM,3%
same,growth inhibition,[3]; at 11.0 µM,1%
same,growth inhibition,[3]; at 33.0 µM,-2%
same,growth inhibition,[3]; at 100.0 µM,25%
same,growth inhibition,[4]; at 1.2 µM,21%
same,growth inhibition,[4]; at 3.7 µM,12%
same,growth inhibition,[4]; at 11.0 µM,43%
same,growth inhibition,[4]; at 33.0 µM,80% (active)
same,growth inhibition,[4]; at 100.0 µM,97% (active)
same,growth inhibition,[5]; at 1.2 µM,9%
same,growth inhibition,[5]; at 3.7 µM,13%
same,growth inhibition,[5]; [17],90% (active)
same,growth inhibition,[5]; at 11.0 µM,22%
same,growth inhibition,[5]; at 33.0 µM,65%
same,growth inhibition,[5]; [18],99% (active)
same,growth inhibition,[5]; at 50.0 µM,63.6%
same,growth inhibition,[5]; at 100.0 µM,90% (active)
same,growth inhibition,[6]; at 1.2 µM,14%
same,growth inhibition,[6]; at 3.7 µM,14%
same,growth inhibition,[6]; [17],94% (active)
same,growth inhibition,[6]; at 11.0 µM,36%
same,growth inhibition,[6]; at 33.0 µM,84% (active)
same,growth inhibition,[6]; [18],99% (active)
same,growth inhibition,[6]; at 50.0 µM,23.1%
same,growth inhibition,[6]; at 100.0 µM,96% (active)
same,growth inhibition,[7]; at 1.2 µM,-29%
same,growth inhibition,[7]; at 3.7 µM,-20%
same,growth inhibition,[7]; at 11.0 µM,2%
same,growth inhibition,[7]; at 33.0 µM,71% (active)
same,growth inhibition,[7]; at 100.0 µM,95% (active)
same,growth inhibition,[8]; [17],0%
same,growth inhibition,[8]; [18],39%
same,growth inhibition,[8]; at 50.0 µM,54.2%
same,growth inhibition,[9]; at 1.2 µM,11%
same,growth inhibition,[9]; at 3.7 µM,-13%
same,growth inhibition,[9]; at 11.0 µM,-4%
same,growth inhibition,[9]; at 33.0 µM,61%
same,growth inhibition,[9]; at 100.0 µM,96% (active)
same,growth inhibition,[10]; [17],33%
same,growth inhibition,[10]; [18],69%
same,growth inhibition,[10]; at 50.0 µM,51%
same,growth inhibition,[11]; at 1.2 µM,10%
same,growth inhibition,[11]; at 3.7 µM,29%
same,growth inhibition,[11]; [17],53%
same,growth inhibition,[11]; at 11.0 µM,49%
same,growth inhibition,[11]; at 33.0 µM,79% (active)
same,growth inhibition,[11]; [18],69%
same,growth inhibition,[11]; at 50.0 µM,62.9%
same,growth inhibition,[11]; at 100.0 µM,92% (active)
same,growth inhibition,[12]; at 1.2 µM,-33%
same,growth inhibition,[12]; at 3.7 µM,-31%
same,growth inhibition,[12]; at 11.0 µM,-1%
same,growth inhibition,[12]; at 33.0 µM,76% (active)
same,growth inhibition,[12]; at 100.0 µM,95% (active)
same,growth inhibition,[13]; at 1.2 µM,-23%
same,growth inhibition,[13]; at 3.7 µM,-6%
same,growth inhibition,[13]; at 11.0 µM,39%
same,growth inhibition,[13]; at 33.0 µM,78% (active)
same,growth inhibition,[13]; at 100.0 µM,93% (active)
same,growth inhibition,[14]; at 1.2 µM,16%
same,growth inhibition,[14]; at 3.7 µM,35%
same,growth inhibition,[14]; at 11.0 µM,44%
same,growth inhibition,[14]; at 33.0 µM,83% (active)
same,growth inhibition,[14]; at 100.0 µM,92% (active)
same,growth inhibition,[15]; [17],94% (active)
same,growth inhibition,[15]; [18],99% (active)
same,growth inhibition,[15]; at 50.0 µM,47.8%
same,growth inhibition,[16]; at 1.2 µM,-3%
same,growth inhibition,[16]; at 3.7 µM,6%
same,growth inhibition,[16]; at 11.0 µM,41%
same,growth inhibition,[16]; at 33.0 µM,71% (active)
same,growth inhibition,[16]; at 100.0 µM,89% (active)
COc1cc(C2C3=C(COC3=O)Oc3cc4c(cc32)OCO4)ccc1O (stereo unspecified),growth inhibition,[1]; at 1.2 µM,-1%
same,growth inhibition,[1]; at 3.7 µM,2%
same,growth inhibition,[1]; at 11.0 µM,7%
same,growth inhibition,[1]; at 33.0 µM,34%
same,growth inhibition,[1]; at 100.0 µM,72% (active)
same,growth inhibition,[2]; at 1.2 µM,-2%
same,growth inhibition,[2]; at 3.7 µM,-7%
same,growth inhibition,[2]; at 11.0 µM,-5%
same,growth inhibition,[2]; at 33.0 µM,-5%
same,growth inhibition,[2]; at 100.0 µM,31%
same,growth inhibition,[3]; at 1.2 µM,-3%
same,growth inhibition,[3]; at 3.7 µM,0%
same,growth inhibition,[3]; at 11.0 µM,-3%
same,growth inhibition,[3]; at 33.0 µM,4%
same,growth inhibition,[3]; at 100.0 µM,15%
same,growth inhibition,[4]; at 1.2 µM,-1%
same,growth inhibition,[4]; at 3.7 µM,1%
same,growth inhibition,[4]; at 11.0 µM,0%
same,growth inhibition,[4]; at 33.0 µM,-5%
same,growth inhibition,[4]; at 100.0 µM,30%
same,growth inhibition,[5]; at 1.2 µM,0%
same,growth inhibition,[5]; at 3.7 µM,5%
same,growth inhibition,[5]; [17],95% (active)
same,growth inhibition,[5]; at 11.0 µM,-10%
same,growth inhibition,[5]; at 33.0 µM,35%
same,growth inhibition,[5]; [18],95% (active)
same,growth inhibition,[5]; at 50.0 µM,55.9%
same,growth inhibition,[5]; at 100.0 µM,73% (active)
same,growth inhibition,[6]; at 1.2 µM,-3%
same,growth inhibition,[6]; at 3.7 µM,-2%
same,growth inhibition,[6]; [17],-10%
same,growth inhibition,[6]; at 11.0 µM,-3%
same,growth inhibition,[6]; at 33.0 µM,-4%
same,growth inhibition,[6]; [18],-10%
same,growth inhibition,[6]; at 50.0 µM,32.2%
same,growth inhibition,[6]; at 100.0 µM,33%
same,growth inhibition,[7]; at 1.2 µM,1%
same,growth inhibition,[7]; at 3.7 µM,-1%
same,growth inhibition,[7]; at 11.0 µM,-6%
same,growth inhibition,[7]; at 33.0 µM,-8%
same,growth inhibition,[7]; at 100.0 µM,-20%
same,growth inhibition,[8]; [17],77% (active)
same,growth inhibition,[8]; [18],77% (active)
same,growth inhibition,[8]; at 50.0 µM,22.4%
same,growth inhibition,[9]; at 1.2 µM,0%
same,growth inhibition,[9]; at 3.7 µM,8%
same,growth inhibition,[9]; at 11.0 µM,-1%
same,growth inhibition,[9]; at 33.0 µM,-2%
same,growth inhibition,[9]; at 100.0 µM,24%
same,growth inhibition,[10]; [17],43%
same,growth inhibition,[10]; [18],43%
same,growth inhibition,[10]; at 50.0 µM,34.2%
same,growth inhibition,[11]; at 1.2 µM,-2%
same,growth inhibition,[11]; at 3.7 µM,1%
same,growth inhibition,[11]; [17],-4%
same,growth inhibition,[11]; at 11.0 µM,12%
same,growth inhibition,[11]; at 33.0 µM,5%
same,growth inhibition,[11]; [18],-4%
same,growth inhibition,[11]; at 50.0 µM,29.3%
same,growth inhibition,[11]; at 100.0 µM,32%
same,growth inhibition,[12]; at 1.2 µM,-2%
same,growth inhibition,[12]; at 3.7 µM,-4%
same,growth inhibition,[12]; at 11.0 µM,-5%
same,growth inhibition,[12]; at 33.0 µM,-1%
same,growth inhibition,[12]; at 100.0 µM,42%
same,growth inhibition,[13]; at 1.2 µM,-1%
same,growth inhibition,[13]; at 3.7 µM,-5%
same,growth inhibition,[13]; at 11.0 µM,-4%
same,growth inhibition,[13]; at 33.0 µM,8%
same,growth inhibition,[13]; at 100.0 µM,0%
same,growth inhibition,[14]; at 1.2 µM,-4%
same,growth inhibition,[14]; at 3.7 µM,-6%
same,growth inhibition,[14]; at 11.0 µM,-6%
same,growth inhibition,[14]; at 33.0 µM,14%
same,growth inhibition,[14]; at 100.0 µM,59%
same,growth inhibition,[15]; [17],45%
same,growth inhibition,[15]; [18],45%
same,growth inhibition,[15]; at 50.0 µM,78% (active)
same,growth inhibition,[16]; at 1.2 µM,2%
same,growth inhibition,[16]; at 3.7 µM,-6%
same,growth inhibition,[16]; at 11.0 µM,3%
same,growth inhibition,[16]; at 33.0 µM,32%
same,growth inhibition,[16]; at 100.0 µM,80% (active)

# From PubChem BioAssay (NCI)
